Consider 48 molecules from ChEMBL document CHEMBL3988442, “University of Dundee, Small-Polar-MMV Screening Library” (2021).

In this test the test system is Trypanosoma brucei. The test can be described thus: Trypanosoma brucei 72 hour study. On the set-up: scale not given: in the data most compounds retested in dose-response had high values. It counts as functional, organism-based.

About 960 (1.5%) of roughly 66,000 compounds showed an effect of 50% or more. The entries come from a sample that favours strong results as a whole.

As to `CC(=O)N1[C@H](CN(C)C)C[C@@H]2CN(C(=O)c3ccno3)CC[C@@H]21.O=C(O)C(F)(F)F`, the “Percent Effect” value (30.3 µM, […]) was 5.246%.

For `Cc1nc(C)n(CC2CN(Cc3ccccc3C#N)CCO2)n1` (stereo not drawn), the “Percent Effect” value (30.3 µM, […]) worked out at 19.46%.

For `Cc1nc(C)n(CC2CN(Cc3ccccc3OC(C)C)CCO2)n1` (stereo not drawn), the “Percent Effect” value (30.3 µM, […]) is given as 101%.

As to `Cc1nc(C)n(CC2CN(Cc3cccc4ccccc34)CCO2)n1` (stereo not drawn), where the note is “30.3 µM, […]”, the “Percent Effect” value is recorded as 20.23%.

Regarding `Cn1cc(CN2CCC[C@]3(C[C@@H](Oc4ncccc4F)CO3)C2)cn1.O=C(O)C(F)(F)F.O=C(O)C(F)(F)F`, the “Percent Effect” value (30.3 µM, […]) amounted to 0.8954%.

Turning to `CNC(=O)[C@H]1C[C@@H]2CN(Cc3ccccc3)C[C@H]1O2.O=C(O)C(F)(F)F`, under “30.3 µM, […]”, the “Percent Effect” value was 0.1079%.

With `CN1CCN(c2ncccn2)CC(C(=O)N(C)C)C1` (stereo not drawn), the “Percent Effect” value (30.3 µM, […]) is -26.5%.

As to `CN(C)Cc1nc2c(o1)CN(S(=O)(=O)c1cccs1)C2.O=C(O)C(F)(F)F`, for the setting “30.3 µM, […]”, the “Percent Effect” value is 5.819%.

With `CC(C)c1nc(CN2CCc3onc(-c4cccc(F)c4)c3C2)no1`, for the setting “30 µM, 30.03 µM”, the “Percent Effect” value is recorded as 51.01%.

On to `CC(C(=O)N(C)C)N1CCc2onc(-c3cccc(F)c3)c2C1` (stereo not drawn), for which the “Percent Effect” value (30 µM, 30.03 µM) is reported as -18.33%.

Turning to `CC(C)Cc1nc(CN2CCc3onc(-c4cccc(F)c4)c3C2)no1`, the “Percent Effect” value (30 µM, 30.03 µM) was found to be 18.46%.

With `Fc1cccc(-c2noc3c2CN(Cc2cncn2C2CC2)CC3)c1`, where the note is “30 µM, 30.03 µM”, the “Percent Effect” value is 24.68%.

Consider `CC(C)(C)c1nc(CN2CCc3onc(-c4cccc(F)c4)c3C2)no1`, for which the “Percent Effect” value (30 µM, 30.03 µM) is 51.86%.

`Cn1ncc(CN2CCc3onc(-c4cccc(F)c4)c3C2)c1C1CC1`: where the note is “30 µM, 30.03 µM”, the “Percent Effect” value was 32.05%.

Take `Cn1cc(CNC2CC3(CCN(S(C)(=O)=O)CC3)c3ccccc32)cn1.O=C(O)C(F)(F)F` (stereo not drawn): the “Percent Effect” value (30.3 µM, […]) was -14.03%.

For the molecule `CC(C)c1nnc(N2C[C@@H]3CC[C@H](C2)N(CC2CCC2)C3)s1`, the “Percent Effect” value (30 µM, 30.03 µM) is -2.589%.

On to `CN(C)Cc1cnc(C2CCN(C(=O)c3ccccc3F)C2)[nH]1.Cl` (stereo not drawn), for which the “Percent Effect” value (30.3 µM, […]) was 3.217%.

Consider `O=C(Cn1ccc2sccc2c1=O)NCCCc1ccccc1`, for which the “Percent Effect” value (30 µM, 30.03 µM) is given as -11.95%.

Regarding `Cn1cccc1C(=O)N1CCC2(CC1)CC(N1CCOCC1)C2.O=C(O)C(F)(F)F`, for the setting “30.3 µM, […]”, the “Percent Effect” value is -54.57%.

With `CN(C)CCN(C)C(=O)NC1CCC(Oc2ccccc2C#N)CC1` (stereo not drawn), the “Percent Effect” value (30 µM, 30.03 µM) is 7.047%.

`CN(C)C1(C(=O)NC2CCC(Oc3ccccc3C#N)CC2)CCC1` (stereo not drawn): the “Percent Effect” value (30 µM, 30.03 µM) is reported as -17.82%.

For the molecule `CCNC(=O)NC1CCC(Oc2ccccc2C#N)CC1` (stereo not drawn), the “Percent Effect” value (30 µM, 30.03 µM) is 74.2%.

In the case of `CCOCc1ccc(CNc2cncc(-n3cccn3)n2)cc1`, the “Percent Effect” value (10 µM) is given as -32.35%.

With `CC(NC(=O)C(C)(C)C)c1cc(O)nc(-c2cccnc2)n1` (stereo not drawn), for the setting “30.3 µM, […]”, the “Percent Effect” value was -7.147%.

For the molecule `CC(=O)N1CCN(C(=O)c2csc(-c3ccc(C)cc3C)n2)CC1`, the “Percent Effect” value (10 µM) is -21.97%.

As for `CC(=O)NCC1CCN(C(=O)c2csc(-c3ccc(C)cc3C)n2)CC1`, for the setting “30 µM, 30.03 µM”, the “Percent Effect” value was 56.57%.

For `CC(=O)N1CCCN(C(=O)c2csc(-c3ccc(C)cc3C)n2)CC1`, where the note is “30 µM, 30.03 µM”, the “Percent Effect” value came out at 20.93%.

Take `CN(C)C1CCC2(CCN(Cc3nccn3C)CC2)c2ccccc21.O=C(O)C(F)(F)F.O=C(O)C(F)(F)F` (stereo not drawn): the “Percent Effect” value (30.3 µM, […]) is -42.21%.

Take `CNCC(=O)N1CC(c2cc(Nc3ncccn3)nc(C)n2)C1.Cl`: where the note is “30 µM, 30.03 µM”, the “Percent Effect” value is listed as -14.51%.

On to `Cn1cnnc1C1CCCN(C(=O)c2cc(-c3ccccc3)on2)C1` (stereo not drawn), for which the “Percent Effect” value (30 µM, 30.03 µM) was -25.06%.

With `CCN(CC)CCCNCc1cc2cc(C)cc(C)c2[nH]c1=O`, under “30.3 µM, […]”, the “Percent Effect” value was 66.62%.

Regarding `CCN(CC)CCCNCc1cc2cccc(C)c2[nH]c1=O`, the “Percent Effect” value (30.3 µM, […]) was -3.275%.

`CCN(CC)CCCNCc1cc2cc(C)ccc2[nH]c1=O`: where the note is “30.3 µM, […]”, the “Percent Effect” value was -2.792%.

Regarding `Cc1cc(C(=O)NCCN2CCCCC2C)nn1C(C)(C)C` (stereo not drawn), where the note is “30 µM, 30.03 µM”, the “Percent Effect” value is listed as -37.93%.

As to `Cl.O=C(Nc1cccc(CNCc2ccsc2)c1)C1CC1`, for the setting “10 µM”, the “Percent Effect” value was -60.42%.

Regarding `COCc1cc(NCCCSc2nnc(C)s2)ncn1`, the “Percent Effect” value (30 µM, 30.03 µM) was 0.4948%.

Regarding `CNC(=O)CC1CC2(CCN(CC3CC3)CC2)Oc2ccccc21.O=C(O)C(F)(F)F` (stereo not drawn), the “Percent Effect” value (30.3 µM, […]) is -8.019%.

In the case of `CO[C@H]1CNC[C@@H]1NC(=O)CCc1nc(-c2ccccc2)no1`, under “30.3 µM, […]”, the “Percent Effect” value is on record as 14.68%.

In the case of `CCO[C@H]1COC[C@@H]1NC(=O)CCc1nc(-c2ccccc2)no1`, the “Percent Effect” value (30.3 µM, […]) was -3.299%.

Regarding `O=C(CCc1nc(-c2ccccc2)no1)N[C@H]1COC[C@@H]1N1CCCC1`, the “Percent Effect” value (30.3 µM, […]) is on record as 62.68%.

In the case of `COCCN1C(=O)[C@H]2CC[C@@H]1CN(S(=O)(=O)c1ccc(OC)cc1)C2`, the “Percent Effect” value (30.3 µM, […]) is on record as -80.52%.

For the molecule `Cc1cc(NCCS(C)(=O)=O)nc2cc3c(cc12)CCC3`, where the note is “30 µM, 30.03 µM”, the “Percent Effect” value came to 3.514%.

Regarding `COc1cc2nc(NCCN3CCNC3=O)cc(C)c2cc1OC`, where the note is “30 µM, 30.03 µM”, the “Percent Effect” value came to 57.38%.

`COc1cc2nc(NCCNS(C)(=O)=O)cc(C)c2cc1OC`: the “Percent Effect” value (30 µM, 30.03 µM) is given as 21.73%.

As to `Cc1cc(NCCN2CCNC2=O)nc2cc3c(cc12)CCC3`, the “Percent Effect” value (30 µM, 30.03 µM) is recorded as 101.3%.

`Cc1cc(NCCNS(C)(=O)=O)nc2cc3c(cc12)CCC3`: the “Percent Effect” value (30 µM, 30.03 µM) is recorded as 12.23%.

Consider `COc1cc(OC)c2nc(NCCN3CCNC3=O)cc(C)c2c1`, for which, where the note is “30 µM, 30.03 µM”, the “Percent Effect” value is given as 22.56%.

Take `Cc1cc(C(=O)N2CCn3cc(CN4CCOCC4)nc3C2)no1.O=C(O)C(F)(F)F`: under “30.3 µM, […]”, the “Percent Effect” value is on record as -304.6%.
